From PubChem
A selection: hits, their analogues and other compounds. The true share with any hit is near 17%.
TDP1 inh: inhibitors of human tyrosyl-DNA phosphodiesterase TDP1; Q9NUW8; Potency, µM (top dose mostly 130 µM), without a hit: at the top dose activity change, negative = inhibition, actives largely listed as inhibitors; recombinant TDP1, AlphaScreen DNA substrate cleavage; 350,000 compounds, 0.28% hits; AID 485290; further: on the % scale 0 is the no-effect control and ±100 the full control effect; nearly all actives have a fitted effect of over 40% in size
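Signal: AlphaScreen proximity between streptavidin donor and anti-FITC acceptor beads on intact substrate. Reaction: Tdp1 1 nM, substrate 15 nM final, 5 min RT after 15 min compound preincubation.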
DT40 TDP1 CPT: growth inhibition of DT40 Tdp1-/-;hTDP1 cells with camptothecin (screen for TDP1 inhibitors). chicken DT40 Tdp1-/-;hTDP1 cells + 20 nM CPT, ATP luminescence, 48 h. Potency, µM (titrated, usually from 46.2 µM), without a hit: at the highest dose activity change, negative = growth inhibition, usual class: inhibitors. 420,000 compounds, 12% hits. AID 686979; further: on the % scale 0 is the no-effect control and ±100 the full control effect; nearly all actives have a fitted effect of over 55% in size
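Cell growth measured by CellTiter-Glo luminescence after a minimum 48 h, 37 C compound exposure with 20 nM CPT in Tdp1-knockout DT40 cells stably expressing hTDP1, seeded 400/well; qHTS titration format.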
ClpP mod: qHTS Assay for Activators of ClpP; 340,000 compounds, 1.9% hits; AID 651965, 2013; Potency, µM (doses to about 57.5 µM), for the others: at the highest dose activity change, negative = active; ATP-dependent Clp protease proteolytic subunit (Bacillus subtilis (strain 168)), P80244; purified B. subtilis ClpP, FRET peptide cleavage, 20 min; active means well fitted falling curve with a large enough effect; inconclusive means small, poorly fitted or top-dose-only effect; inactive means no such curve, though single readings can be large or run the other way; further: the source files actives as falling curves though it sought activators and does not explain the sign; nearly all actives have a fitted effect of over 65% in size
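Buffer: 100 mM Tris/HCl pH8, 100 mM KCl, 0.05% low protease BSA, 2.5% glycerol, 0.01% Tween-20. ClpP 10 microg/mL final; 20 min RT; delta FRET normalized to ADEP and DMSO controls.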
DT40 TDP1 no CPT: qHTS for Inhibitors of human tyrosyl-DNA phosphodiesterase 1 (TDP1): qHTS in cells in absence of CPT | 420,000 compounds, 15% hits | AID 686978, 2013 | DT40 Tdp1-/- hTDP1 cells, no CPT, ATP luminescence, 48 h | Potency, µM (highest dose often 46.2 µM), inactives show top-dose activity change, negative = growth inhibition, actives largely listed as inhibitors; further: on the % scale 0 is the no-effect control and ±100 the full control effect; nearly all actives have a fitted effect of over 55% in size
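Compound effects on proliferation are scored in DT40 Tdp1-/-;hTDP1 cells in the absence of CPT. ATP levels (CellTiter-Glo luminescence) are recorded after a ≥48 hr, 37 °C incubation.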
* marks the source's active call; other numbers are inactive results; ? = inconclusive; / = no result given; [ ] = another dose, or the depositor's remark. Unless noted, the call rests on the fitted dose curve; in most records, active means well fitted curve in the direction sought with a large enough effect; inconclusive means small, poorly fitted or top-dose-only effect, or another doubt; inactive means no such curve, though single readings can be large; an effect the other way counts as inactive or inconclusive. Potency means the concentration at half of the fitted maximal effect.

SMILES	TDP1 inh	DT40 TDP1 CPT	ClpP mod	DT40 TDP1 no CPT
Cc1nn2c(-c3ccco3)ccnc2c1-c1ccc(Br)cc1	-1%	4%	1%	-12%
COCCNC(=S)N/N=C(\C)c1ccc(Cl)c(Cl)c1	6%	23µM*	0%	21µM*
COc1ccc(CCNC(=O)c2c(O)nc3ccccn3c2=O)cc1OC	1%	-26%	-18%	?
Cc1cccc2cc(CN(CC3CCCO3)C(=O)c3cccc(F)c3)c(N(C)C)nc12 (stereo not given)	/	3%[9.04 µM]	/	-5%
O=C(NCCc1ccc(Cl)cc1)c1cc(S(=O)(=O)N2CCCCC2)c[nH]1	/	23µM*	-2%	9.2µM*
CCc1ccc2c(CN3CCN(Cc4ccccc4)CC3)cc(=O)oc2c1	1%	-23%	/	?
Cc1ccc(-n2nnnc2CNC(=O)c2ccc(F)cc2)cc1C	5%	-9%	1%	-1%
COc1ccc(O)cc1CN1CCN(c2ncc(Cc3ccccc3)cn2)CC1	/	23µM*	-8%	16µM*
CC1NC(=O)c2cccnc2-n2c1nc1ccccc1c2=O (stereo not given)	/	0%	1%	-7%
COc1cc(C[C@@H]2NCCc3cc(O)c(O)cc32)cc(OC)c1OC	/	-38%	/	-12%
C=CCOc1ccc(CN(C)C(=O)CNC(=O)c2ccc(-c3ccccc3)cc2)cc1	/	?	-4%	21µM*
O=C(CNC(=O)Cn1ccc2ccccc2c1=O)NCCCN1CCN(c2cccc(Cl)c2)CC1	7%	?	-10%	26µM*
CC(=O)N(c1ccccc1)C1CC(C)N(C(=O)c2ccccc2)c2ccccc21 (stereo not given)	/	8.2µM*	?	7.3µM*
CC(=O)N1CCCc2cc(S(=O)(=O)Nc3ccccc3C)ccc21	2%	2%	/	-21%
COC(=O)c1cc2c(ccn2-c2ccc(F)cc2)n1Cc1ccc(C#N)cc1	8%	?	1%	?
C=CCN(CC=C)C(=O)C(=O)c1cc(C)n(-c2ccc([N+](=O)[O-])cc2)c1C	6%	?	-1%	15µM*
O=[N+]([O-])c1ccc(-c2cnc(SCc3ccccc3Cl)[nH]2)cc1	6%	3%	-4%	-11%
CC(=O)c1c(C)[nH]c(C(=O)OCc2nnc(-c3ccc([N+](=O)[O-])cc3)o2)c1C	0%	23µM*	/	15µM*
Cc1nnc(NC(=O)c2nc(S(=O)(=O)Cc3ccccc3)ncc2Cl)s1	5%	9.2µM*	1%	12µM*
Cc1ccc(NC(=O)CSC2=NCCN2)cc1	-3%	23µM*	1%	18µM*
COc1ccc(-c2nc3cnc(N4CCNCC4)nc3n(-c3ccc(OC)cc3)c2=O)cc1	/	18µM*	/	?
CCOC(=O)N1CCN(C(=O)c2ccc3[nH]c(C)c(C)c3c2)CC1	4%	-23%	0%	-27%
CC(C)(C)c1ccc(OCC(O)CN2CCCC2)cc1 (stereo not given)	/	-20%	2%	?
COC(=O)CCN1CCC2CC1c1cc(Cl)ccc12 (stereo not given)	/	-10%	0%	-7%
COc1ccc(CN2CCOc3ccc(C(O)c4cccnc4)cc3C2)c(OC)c1OC (stereo not given)	/	-9%[9.04 µM]	/	-29%
SMILES	TDP1 inh	DT40 TDP1 CPT	ClpP mod	DT40 TDP1 no CPT
CC1(C)S[C@@H]2[C@H](NC(=O)C(N)c3ccccc3)C(=O)N2[C@H]1C(=O)OC1OC(=O)c2ccccc21 (stereo not given in full)	/	?	/	-25%[21.1 µM]
O=C1CCCN1c1ccc(S(=O)(=O)NCCOc2ccccc2)cc1	1%	?	-5%	11µM*
COc1cccc(-c2nc(SCC(=O)NC3CCCC3)c(-c3ccc(C)cc3)[nH]2)c1	10%	?	?	?
O=C1C(c2ccc(F)cc2)N(Cc2ccc3c(c2)OCO3)C(=O)CN1C1CCCCC1 (stereo not given)	0%	?	-2%	-24%
Cc1nc2ccc(C(=O)NCCc3c[nH]c4ccccc34)cn2c1N(C)C(=O)CCc1ccccc1	/	23µM*	-5%	23µM*
Cc1cccc(CCNC(=O)c2ccc3c(c2)N(Cc2ccccc2F)C(=O)c2ccccc2S3)c1	-2%	-39%	-9%	?
CCOc1ccc(N(Cc2cc3ccc(C)cc3[nH]c2=O)S(=O)(=O)c2ccccc2)cc1	1%	?	32µM*	?
CCOc1ccc(OCC)c(S(=O)(=O)NCCOC23CC4CC(CC(C4)C2)C3)c1	0%	?	0%	13µM*
O=C(Cn1cc[n+](CC(=O)c2ccccc2)c1)c1ccccc1	9%	8.2µM*	0%	4.1µM*
OCC1CCCN(C(=S)Nc2ccc(Nc3ccccc3)cc2)C1 (stereo not given)	4%	-6%	/	-52%
Cc1sc2c(c1C)c(=O)n(-c1ccccc1)c(=O)n2CC(=O)c1ccc(Cl)cc1	2%	?	-5%	16µM*
COC(=O)Cn1c(CN2CCc3ccccc3C2)nc2c1c(=O)n(C)c(=O)n2C	3%	13µM*	-9%	21µM*
c1ccc(-c2ccc(-c3cnc4n3CCCCC4)cc2)cc1	12%	?	?	18µM*
CCN(CC)C(=O)C1CCN(Cc2cn(C)nc2-c2ccc(Oc3ccccc3)cc2)CC1	3%	?	0%	21µM*
O=C(NCCNC(=O)c1ccc(-c2cc(Cl)ccc2Cl)o1)c1cnccn1	/	?	-5%	21µM*
CCOc1ccc(NC(=O)CN2CCN(C3c4ccccc4-c4ccccc43)CC2)cc1	3%	?	-6%	?
Cc1cccnc1NC(=O)Nc1cccc2ccccc12	3%	6%	25µM*	6%
O=C(COC(=O)CCC1CCCC1)Nc1ccc(F)cc1	-3%	-21%	0%	-7%
COc1ccc(/C=C2\SC(=O)N(CCCC(=O)Nc3ccc(C(=O)O)cc3)C2=O)cc1OC	1%	-1%	1%	2%
CNC(=S)N1N=C(c2ccc(C)cc2)CC1c1ccc(Br)cc1 (stereo not given)	3%	10µM*	-3%	7.3µM*
CCOC(=O)C1CCCN(C(=O)c2ccc3c(c2)C(C)(C)CCC3(C)C)CC1 (stereo not given)	/	8.2µM*	1%	6.5µM*
CCN(CC)C(=O)c1nc(-c2cccc3ccccc23)no1	/	?	?	16µM*
Cc1cc(O)ccc1N=Cc1c(C(F)(F)F)[nH][nH]c1=O	2%	23µM*	0%	10µM*
O=C(NCc1cccs1)c1nn(-c2ccccc2F)nc1CO	7%	-20%	1%	-26%
